Experiment [1] deals with Thyroid hormone receptor beta (Homo sapiens) (UniProt P10828). Description: qHTS assay for small molecule antagonists of thyroid hormone receptor beta signaling (AID 588547; active = well fitted inhibition curve with a large enough effect in the signal ratio, with a control signal flat, not every such curve was filed as active; the % refers to the signal ratio;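 also: cells stimulated with 0.4 nM T3 agonist during compound exposure; % is scaled to controls: 0 for no effect and ±100 for the full control effect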). To be noted: TR-UAS-bla HEK293, beta-lactamase ratio, antagonist mode, 18 h. Summed up: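 TR-UAS-bla GripTite HEK293 cells in 2% charcoal/dextran FBS medium; compounds 0.59 nM to 92 uM with T3 at 0.4nM final, 18 h at 37 C. Beta-lactamase read by CCF4 fluorescence (460/530 nm); Hill fits gave IC50 and efficacy.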
Thyroid hormone receptor beta (Homo sapiens), sequence (P10828 whole entry, looked up): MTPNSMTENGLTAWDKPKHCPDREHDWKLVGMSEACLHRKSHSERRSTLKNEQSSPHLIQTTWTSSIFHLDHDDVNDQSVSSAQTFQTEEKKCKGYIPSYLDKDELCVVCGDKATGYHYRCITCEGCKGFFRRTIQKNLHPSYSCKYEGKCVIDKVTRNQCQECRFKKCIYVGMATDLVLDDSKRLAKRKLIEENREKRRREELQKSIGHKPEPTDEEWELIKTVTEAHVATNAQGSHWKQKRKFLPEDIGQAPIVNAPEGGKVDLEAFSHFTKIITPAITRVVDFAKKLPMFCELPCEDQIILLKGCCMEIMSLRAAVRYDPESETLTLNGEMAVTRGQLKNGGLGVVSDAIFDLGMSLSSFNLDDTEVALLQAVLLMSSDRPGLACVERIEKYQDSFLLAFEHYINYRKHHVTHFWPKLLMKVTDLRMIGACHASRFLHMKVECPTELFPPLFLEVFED

A short description of experiment [2]: qHTS assay for small molecule agonists of the antioxidant response element (ARE) signaling pathway (AID 651741; active = well fitted activation curve with a large enough effect in the signal ratio; the % refers to the signal ratio; also: potency is read from the fitted curve at half-maximal effect). To be noted: HepG2 ARE-bla reporter, beta-lactamase FRET ratio, 16 h. Summed up:
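CellSensor ARE-bla HepG2 cells (2,000/well) carrying ARE-driven beta-lactamase, exposed 16 h at 37 C. LiveBLAzer B/G FRET substrate added for 2 h at room temperature; fluorescence intensity read.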

Experiment [3] is described as follows: qHTS assay for small molecule activators of the p53 signaling pathway (AID 651743; active = well fitted activation curve with a large enough effect in the signal ratio, not every such curve was filed as active; the % refers to the signal ratio; also: % of control where 0% means no effect). The settings on record: HCT-116 p53RE-bla, beta-lactamase FRET ratio, 16 h; stronger effect = higher value. The gist of the method: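 p53RE-bla HCT-116 cells carrying a beta-lactamase reporter under p53 response elements were exposed to compounds for 16 hours at 37 C. Reporter activity read as fluorescence after 2 hours at room temperature with LiveBLAzer B/G FRET substrate.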

Experiment [4] is described as follows: qHTS assay for small molecule activators of the nuclear factor-kappa B (NF-kB) signaling pathway (AID 651749; active = well fitted activation curve with a large enough effect in the signal ratio; the % refers to the signal ratio; also: % of control where 0% means no effect). The settings on record: NF-kB-bla ME-180 cells, beta-lactamase FRET ratio, 16 h; stronger effect = higher value. Summed up:
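NF-kB-bla ME-180 cells carrying a beta-lactamase reporter under an NF-kB response element, 2,000 cells/well, exposed to compound for 16 hr at 37C; FRET-based beta-lactamase fluorescence read-out of pathway activation.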

A short description of experiment [5]: Cytotoxicity counterscreen for NFkB agonists and antagonists (AID 624476).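 Also: potency is read from the fitted curve at half-maximal effect; cells exposed to compound for 48 hours.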 The settings on record: NFkB reporter cell line viability counterscreen; series mostly up to 46.1 µM.
The nature of experiment [6]: qHTS Assay for Identification of Small Molecule Agonists for NFkB Signaling Pathway. (AID 624478).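 Also: compounds tested together with TNF alpha at its EC50 of 10 pM; 0% is about no effect.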 To be noted: NFkB pathway reporter cell assay, agonist mode, cells co-stimulated with 10 pM TNF alpha; series mostly up to 46.1 µM. The gist of the method:
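ME-180 cervical carcinoma, stable NFkB-RE beta-lactamase reporter; 1000 cells/well, overnight attachment; cpd + TNF alpha 10 pM final, 5 h 37 C; LiveBLAzer 2 h RT; FRET 460/530 nm, ex 405 nm.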

Experiment [7] can be described thus: qHTS Assay for Identification of Small Molecule Antagonists for NFkB Signaling Pathway. (AID 624479; calls by dose curve; also: potency is read from the fitted curve at half-maximal effect). To be noted: NFkB pathway reporter cell assay, antagonist mode; series mostly up to 38.3 µM.
Experiment [8] in a line: Cell Proliferation Assay against the TMD8 Cell Line (AID 651645).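 Also: cells exposed to compound for 48 h before reading.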 To be noted: TMD8 DLBCL cell line proliferation/viability; at 46.1 µM (top of the series). The gist of the method: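 Viability by CellTiter-Glo after 48 h compound exposure of 500 log-phase TMD8 cells per well (RPMI, 5% FBS). Percent activity scaled between DMSO (100%) and 9.2 uM final bortezomib (0%).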
Experiment [9] is described as follows: Cell Proliferation Assay against the HBL1 Cell Line (AID 651646).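 Also: cells exposed to compound for 48 h before reading.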 To be noted: HBL1 DLBCL cells; at 46.1 µM (top of the series). The gist of the method: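 HBL1 ABC DLBCL cells, 500/well in RPMI with 5% FBS, treated for 48 h at 37C. Viability read by CellTiter-Glo luminescence, normalized to DMSO as 100% and 9.2 uM bortezomib as 0%.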
The nature of experiment [10]: Cell Proliferation Assay against the TMD8 Cell Line (Caspase readout at 16 hrs) (AID 651712). Also: potency is read from the fitted curve at half-maximal effect. To be noted: TMD8 lymphoma cells, caspase activation luminescence; series mostly up to 46.1 µM. Summed up: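 TMD8 cells in RPMI with 5% FBS were treated with compound for 16 h at 37 C, then caspase 3/7 activation was read by Caspase-Glo luminescence. Percent activity was scaled to DMSO (0%) and 9.2 uM bortezomib final (100%).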

Experiment [11] addresses Voltage-gated inwardly rectifying potassium channel KCNH2 (Homo sapiens) (UniProt Q12809). The experiment in a line: qHTS Assay for Small Molecule Inhibitors of the Human hERG Channel Activity (AID 588834).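 Also: lower thallium flux fluorescence means stronger hERG block; nearly all actives have a fitted effect of over 50% in size.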 Also: potency is read from the fitted curve at half-maximal effect. The settings on record: U2OS BacMam hERG, FluxOR thallium flux fluorescence; series mostly up to 46.1 µM. The gist of the method: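 Kinetic FDSS fluorescence; U2OS + hERG BacMam (~100 virus particles/cell); FluxOR Tl+ flux; ~10 min cpd; AC50 (Hill).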

Experiment [12] can be described thus: S16 Schwann cell viability assay (CellTiter-Glo assay) (AID 624031).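 Also: native untransfected S16 rat Schwann cells; cellular ATP luminescence as a viability measure; plate controls were DMSO-treated cells for no effect and cell-free wells for full effect; nearly all actives have a fitted effect of over 70% in size.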 The settings on record: S16 rat Schwann cells viability, 24 h; series mostly up to 57.5 µM. Summed up:
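Concentration-effect curves come from CellTiter-Glo luminescence of S16 rat Schwann cells after 24 h compound exposure. Each reading was normalized to DMSO wells (0%) and wells without cells, and curves were ranked by r2 and response magnitude.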

Experiment [13] in a line: S16 Schwann cell PMP22 intronic element firefly luciferase assay (AID 624032). Also: nearly all actives have a fitted effect of over 30% in size. Also: potency is read from the fitted curve at half-maximal effect. The settings on record: S16 rat Schwann cells, PMP22 element FLuc, 24 h; series mostly up to 57.5 µM. The gist of the method: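 Rat S16 Schwann cells stably carrying firefly luciferase driven by a PMP22 intronic element, in 10% FBS, treated 24 h at 37 C. ONE-Glo luminescence normalized to PTC124 control and DMSO (0%); curves classed by r2, magnitude and activity.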

The nature of experiment [14]: S16 Schwann cell PMP22 intronic element beta-lactamase assay (AID 624044; calls by dose curve;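 also: 0% = DMSO and -100% = potassium clavulanate positive control; nearly all actives have a fitted effect of over 15% in size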). The settings on record: S16 rat Schwann cells, PMP22 element beta-lactamase FRET, 24 h; series mostly up to 38.3 µM. The gist of the method:
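Rat S16 Schwann cells with beta-Lac driven by a PMP22 intronic element, compound-treated 24 h at 37 °C. LiveBLAzer FRET B/G read: 460 nm normalized to potassium clavulanate vs DMSO; 535 nm FRET as viability; concentration-effect curves classified.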

The target in experiment [15] is Glutaminase kidney isoform, mitochondrial (Homo sapiens) (UniProt O94925). Description: qHTS for Inhibitors of Glutaminase (GLS): LOPAC Validation (AID 624146).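 Also: glutamate product detected by oxidase and peroxidase coupled Amplex red fluorescence gain; % is scaled to controls: 0 for no effect and ±100 for the full control effect; nearly all actives have a fitted effect of over 60% in size.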 The settings on record: glutaminase enzyme activity inhibition; series mostly up to 46.1 µM. Summed up:
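hKGA in 45 mM KH2PO4 pH 8.2, 0.02% Tween-20 with pin-transferred compounds; 1 mM L-glutamine (stock) plus glutamate oxidase/HRP/Amplex Red coupling added. Fluorescence read initially and after 30 min at RT.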

Experiment [16] is described as follows: qHTS of Trypanosoma Brucei Inhibitors: LOPAC Validation (AID 624147). Also: 0% is about no effect. The settings on record: purified enzyme assay, luminescence, 45 min; series mostly up to 57.5 µM. Summed up:
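Assay buffer: 50 mM TEA pH 7.2, 100 mM KCl, 10 mM MgCl2, 0.05% BSA, 0.01% Tween-20. Pyruvate kinase from T. brucei plus substrate met compound, then ADP (130 uM final). Luminescence was read post 45 min RT.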

The target of experiment [17] is Glucagon-like peptide 1 receptor (Homo sapiens) (UniProt P43220). Description: qHTS of GLP-1 Receptor Agonists: LOPAC Validation (AID 624148).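 Also: 0% is about no effect; higher luminescence signal means agonism.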 The settings on record: GLP-1R agonist cell assay; series mostly up to 46.1 µM. The gist of the method: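 HEK293 cells stably co-expressing GLP-1R and a cAMP-responsive luciferase reporter, plated 12 hours before compound, then incubated 4-6 hr at 37 deg C. Luminescence read 12 min after detection reagent.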
Glucagon-like peptide 1 receptor (Homo sapiens), sequence (P43220 whole entry, looked up): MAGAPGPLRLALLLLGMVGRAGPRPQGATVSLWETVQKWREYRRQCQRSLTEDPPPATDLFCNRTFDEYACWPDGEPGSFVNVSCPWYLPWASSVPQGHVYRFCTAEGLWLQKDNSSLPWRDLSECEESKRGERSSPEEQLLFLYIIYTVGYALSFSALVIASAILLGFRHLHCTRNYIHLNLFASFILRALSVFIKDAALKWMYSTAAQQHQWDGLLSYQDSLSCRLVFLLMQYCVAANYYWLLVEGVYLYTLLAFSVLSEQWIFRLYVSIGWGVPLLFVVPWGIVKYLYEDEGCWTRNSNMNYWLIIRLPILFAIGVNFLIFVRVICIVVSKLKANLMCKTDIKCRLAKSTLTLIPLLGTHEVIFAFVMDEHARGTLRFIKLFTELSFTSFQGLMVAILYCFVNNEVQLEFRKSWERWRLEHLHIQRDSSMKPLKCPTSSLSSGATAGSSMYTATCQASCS

Experiment [18] is described as follows: qHTS of Nrf2 Activators: LOPAC Validation (AID 624149). Also: 0% is about no effect. To be noted: Nrf2/ARE reporter cell assay; series mostly up to 46.1 µM. Summed up:
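Luminescence read-out of ARE-luciferase activation: AREc32_Fluc cells treated with compounds for 24 hr at 37 deg C, then lysed with Steady-Glo for 30 min at room temperature before reading.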

The nature of experiment [19]: HTS Assay for Allosteric Antagonists of the Human D2 Dopamine Receptor: Hit Validation in HTRF (AID 624455).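 Also: stable D1 dopamine receptor cell line scored for blocking the D1 response; % is scaled to controls: 0 for no effect and ±100 for the full control effect.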 To be noted: Cells stably expressing D1 dopamine receptor, inhibition mode; series mostly up to 46.1 µM. Summed up: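 First, antagonism was screened by calcium flux in a force-coupled, inducible Hek293 Trex D2 line challenged with EC80 dopamine. Hits then went into an HTRF assay in cells stably expressing D1, testing inhibition of the D1 response.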

The structures appear in SMILES notation. Records with an inconclusive call do not appear. The source made the active and inactive calls. Unless noted, calls follow the shape of the dose curve; as a rule, active = well fitted curve in the direction sought with a large enough effect; inconclusive = small, poorly fitted or top-dose-only effect, or another doubt; inactive = no such curve, though single readings can be large; an effect the other way counts as inactive or inconclusive.

Voltage-gated inwardly rectifying potassium channel KCNH2 (Homo sapiens), sequence (Q12809 whole entry, looked up): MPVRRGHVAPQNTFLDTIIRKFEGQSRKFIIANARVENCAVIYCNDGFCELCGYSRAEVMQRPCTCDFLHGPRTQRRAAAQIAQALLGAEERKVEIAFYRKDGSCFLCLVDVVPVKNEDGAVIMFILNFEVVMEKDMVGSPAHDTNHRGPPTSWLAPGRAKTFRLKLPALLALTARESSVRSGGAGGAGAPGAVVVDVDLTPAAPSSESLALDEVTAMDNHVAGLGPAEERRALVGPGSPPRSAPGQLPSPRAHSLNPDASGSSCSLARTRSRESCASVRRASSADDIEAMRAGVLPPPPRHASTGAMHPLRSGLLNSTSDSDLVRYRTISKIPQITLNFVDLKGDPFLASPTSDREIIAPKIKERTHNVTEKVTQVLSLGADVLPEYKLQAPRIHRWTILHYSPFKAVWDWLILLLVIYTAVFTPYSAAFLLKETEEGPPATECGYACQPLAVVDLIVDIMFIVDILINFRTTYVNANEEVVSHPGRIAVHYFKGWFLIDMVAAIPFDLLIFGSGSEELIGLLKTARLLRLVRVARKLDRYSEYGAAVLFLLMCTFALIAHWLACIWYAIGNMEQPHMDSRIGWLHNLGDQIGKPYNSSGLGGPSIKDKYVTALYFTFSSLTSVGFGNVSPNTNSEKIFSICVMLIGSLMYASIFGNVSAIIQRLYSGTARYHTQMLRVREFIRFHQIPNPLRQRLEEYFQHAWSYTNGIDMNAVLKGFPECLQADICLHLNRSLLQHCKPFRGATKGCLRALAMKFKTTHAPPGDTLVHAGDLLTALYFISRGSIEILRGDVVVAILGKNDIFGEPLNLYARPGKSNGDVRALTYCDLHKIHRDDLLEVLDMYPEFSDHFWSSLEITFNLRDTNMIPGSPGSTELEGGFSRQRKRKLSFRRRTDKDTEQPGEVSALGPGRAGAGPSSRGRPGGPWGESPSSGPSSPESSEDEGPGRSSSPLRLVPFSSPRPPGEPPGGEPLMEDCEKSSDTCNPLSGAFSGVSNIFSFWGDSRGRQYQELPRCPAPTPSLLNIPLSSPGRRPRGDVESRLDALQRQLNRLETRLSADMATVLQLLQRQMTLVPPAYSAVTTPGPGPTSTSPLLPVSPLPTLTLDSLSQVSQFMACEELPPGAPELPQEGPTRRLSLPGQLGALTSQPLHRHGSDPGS
Glutaminase kidney isoform, mitochondrial (Homo sapiens), sequence (O94925 whole entry, looked up, canonical isoform): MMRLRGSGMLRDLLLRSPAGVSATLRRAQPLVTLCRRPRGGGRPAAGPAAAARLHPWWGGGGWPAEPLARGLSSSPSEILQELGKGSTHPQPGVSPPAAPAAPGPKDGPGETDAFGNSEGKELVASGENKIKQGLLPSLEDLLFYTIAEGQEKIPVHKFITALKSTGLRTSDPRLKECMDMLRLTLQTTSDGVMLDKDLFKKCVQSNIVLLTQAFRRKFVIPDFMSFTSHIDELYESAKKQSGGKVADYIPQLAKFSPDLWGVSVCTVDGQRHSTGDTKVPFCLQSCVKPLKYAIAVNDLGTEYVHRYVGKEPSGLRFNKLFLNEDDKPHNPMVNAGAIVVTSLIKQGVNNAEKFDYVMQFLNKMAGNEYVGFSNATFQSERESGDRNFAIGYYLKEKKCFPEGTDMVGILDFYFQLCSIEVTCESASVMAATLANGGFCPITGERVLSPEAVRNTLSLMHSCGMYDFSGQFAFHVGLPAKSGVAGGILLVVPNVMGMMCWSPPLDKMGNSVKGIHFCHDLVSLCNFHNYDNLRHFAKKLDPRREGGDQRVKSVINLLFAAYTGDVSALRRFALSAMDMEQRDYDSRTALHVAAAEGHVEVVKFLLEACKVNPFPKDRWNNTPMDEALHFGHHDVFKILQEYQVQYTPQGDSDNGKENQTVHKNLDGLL

As for `O=C(O)CCCc1c[nH]c2ccccc12`, the activity change % (negative = inhibition) in experiment [1] is 3.26% (inactive). Moreover, the Potency in experiment [2] was 61100 nM (active). Also, the activation is -6.63% (inactive) in [3] and -1.42% (inactive) in experiment [4].
In the case of `CC(C)[C@H](C(=O)Nc1ccc(C(=O)NO)cc1)c1ccccc1`, the Potency in experiment [5] is 18700 nM (active); in [10], 166 nM (active). Also, the result in experiment [6] was inactive. For the same compound, the Potency result in experiment [7] was “inactive”. Further, the viability (% of control) in experiment [8] amounted to 0.267%. In addition, in [9], the viability, percent of control is 0.0861%.
In the case of `Nc1ccc(S(=O)(=O)Nc2ncccn2)cc1`, the Potency result in [11] and in experiment [14] was “inactive” in each case. Also, in experiment [12], the outcome was inactive. Moreover, in experiment [13], the Potency is 6910 nM (active).
Regarding `C[C@H]1C[C@@H]2[C@@H]([C@@H](O)C[C@@]3(C)[C@H]2CC[C@]3(O)C(=O)CO)[C@@]2(C)C=CC(=O)C=C12`, the Potency result in experiment [11], in experiment [13] and in experiment [14] was “inactive” throughout. In addition, the call in [12] was inactive.
Consider `O=c1c2ccccc2nc2n1CCc1c-2[nH]c2ccccc12`, for which the Potency result in experiment [11] was “inactive”. Moreover, the call in experiment [15], in experiment [16], in [17], in experiment [18] and in experiment [19] was inactive.
In the case of `Cc1nc2ccc(CN(C)c3ccc(C(=O)N[C@@H](CCC(=O)O)C(=O)O)s3)cc2c(=O)[nH]1`, in experiment [11], the Potency result was “inactive”.
As to `O=c1[nH]c(=O)n(C2CCCO2)cc1F` (stereo not given), the compound was classed as inactive in experiment [12]. The Potency result in [13] and in experiment [14] was “inactive” each time.
Consider `COC(=O)C1=C(C)NC(C)=C(C(=O)OCCN2CCN(C(c3ccccc3)c3ccccc3)CC2)C1c1cccc([N+](=O)[O-])c1` (stereo not given), for which the Potency in experiment [11] was 3980 nM (active).
As to `Nc1ccn([C@@H]2CS[C@H](CO)O2)c(=O)n1`, the Potency entry in [11] and in experiment [13] was “inactive” each time. Moreover, the outcome in experiment [12] was inactive.
As for `C#Cc1cccc(Nc2ncnc3cc(OC)c(OCCCCCCC(=O)NO)cc23)c1`, the values for the Potency in experiment [5], in experiment [7] and in [10] were 2640 nM (active), 16800 nM (active) and 148 nM (active), respectively. In [6], the call was inactive. Besides, the viability (% of control) in experiment [8] was -0.46%. Besides, the viability, percent of control in [9] was found to be 1.91%.
Turning to `CC[C@H]1CN2CCc3cc(OC)c(OC)cc3[C@H]2C[C@@H]1C[C@@H]1NCCc2cc(OC)c(OC)cc21`, the compound was classed as inactive in experiment [12].
For the compound `CC(C)C[C@H](NC(=O)CNC(=O)c1cc(Cl)ccc1Cl)B(O)O`, the figures for the Potency in [5] and in experiment [7] were 74.3 nM (active) and 8.4 nM (active), respectively. Besides, the compound was classed as inactive in [6]. The viability (% of control) in [8] was determined as 4.52%. Besides, in [9], the viability, percent of control amounted to 5.36%.
In the case of `COC(=O)[C@]12CCC(C)(C)C[C@@H]1[C@@H]1C(=O)C=C3[C@@]4(C)C=C(C#N)C(=O)C(C)(C)[C@@H]4CC[C@@]3(C)[C@]1(C)CC2`, the Potency in experiment [5] was 1320 nM (active); in experiment [7], 595 nM (active). Besides, the call in experiment [6] was inactive.
In the case of `O=C(O)CO.[NH2-].[NH2-].[Pt+2]`, the Potency entry in experiment [11] and in [13] was “inactive” throughout. Also, the call in experiment [12] was inactive.
Turning to `O=C(O)c1ccc2cc(-c3ccc(O)c(C45CC6CC(CC(C6)C4)C5)c3)ccc2c1`, the Potency was 118 nM (active) in [5] and 14900 nM (active) in experiment [7]. In addition, the compound was called inactive in experiment [6]. Further, the viability (% of control) in experiment [8] is 2.27%. Further, in experiment [9], the viability, percent of control worked out at 1.91%.

The record behind these values is PubChem BioAssay (NCATS).
